About 83,000 compounds went through this panel and 20% of them were active in at least one assay; those are over-represented in the sample as a whole.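 A percent growth of 40 corresponds to 60% growth inhibition; 0 means no net growth; -100 means all cells died. Active threshold: below 10.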 Values without a mark were called inactive. The source made the active and inactive calls.
These molecules were tested on HCT-15 colon (assay: NCI-60 one-dose screen, 48 h (100 = growth as untreated, 0 = no growth, -100 = all killed)). Conditions: 10 µM unless noted.

| Structure (SMILES) | growth |
| --- | --- |
| Cc1cc(C)c(S(=O)(=O)/N=c2/n(-c3ccccc3)nc3n2CCN3C2=NCCN2)c(C)c1 | 90.1% |
| COC(=O)c1cc2c(=O)[nH]cc3c2c(n1)CCC3 | 113% |
| Cn1cc(-c2noc(C(=O)c3cn(C)c4ncccc34)n2)c2ccccc21 | 65.2% |
| O=c1cc(-c2ccccc2)oc2cc(OCc3cn(Cc4ccc(F)cc4)nn3)cc(O)c12 | 94.4% [100 µM] |
| Cc1ccc(Cn2c(O)c(N=NC(=O)c3ccc(S(N)(=O)=O)cc3)c3ccccc32)cc1 | 106% |
| CC[C@]12C=CCN3CC[C@@]4(c5ccc(OC)cc5N(C)[C@H]4[C@@](O)(C(=O)OC)[C@@H]1OC(=O)CCC(=O)O[C@H]1CC[C@H]4[C@@H]5CCC6=CC(=O)CC[C@@H]6[C@H]5CC[C@]14C)[C@@H]32 | 14.5% [100 µM] |
| CCC(Br)(CC)C(=O)c1ccc(OCC(=O)O)c(Cl)c1Cl | 103% |
| Oc1c(CNCCNCc2cc(Cl)cc(Cc3ccccc3)c2O)cc(Cl)cc1Cc1ccccc1 | 25.7% |
| CCc1ccc(-c2ccc(COc3ccc(CC4SC(=O)NC4=O)cc3)cc2)cc1 (centres undefined) | 56.4% |
| Cn1cc(-c2noc(-c3cn(C)c4ncc(F)cc34)n2)c2ccccc21 | 58.2% |
| Clc1ccc2nc(-c3ccc(-c4ccc(/C=N/NC5=NCCN5)cc4)s3)cn2c1 | -27.3% (active) |
| CC(C)CCSc1nc(N)nc2nc[nH]c12 | 107% |

Each molecule was assayed on HT29 colon in the same assay as above. Conditions: 10 µM unless noted.

| Structure (SMILES) | growth |
| --- | --- |
| O=C(COc1cccc(/C=C2\Oc3ccccc3C2=O)c1)c1ccc([N+](=O)[O-])cc1 | 108% |
| CC[C@]12C=CCN3CC[C@@]4(c5ccc(OC)cc5N(C)[C@H]4[C@@](O)(C(=O)OC)[C@@H]1OC(=O)CCC(=O)N[C@H](Cc1c[nH]c4ccccc14)C(=O)OC)[C@@H]32 | 5.23% [100 µM] (active) |
| C=C(C)[C@@H]1CC[C@]2(C(N)=O)CC[C@]3(C)[C@H](CC[C@@H]4[C@@]5(C)C/C(=C/c6cccnc6)[C@H](O)C(C)(C)[C@@H]5CC[C@]43C)[C@@H]12 | -20.5% [100 µM] (active) |
| CSc1nc2sc3cc(Cl)c(Cl)cc3n2c(=N)c1C#N | 94.6% |
| COc1ccc(/C=C2\N=C(Nc3ccccc3)N(NC(=O)c3ccccn3)C2=O)cc1 | 112% |
| O=C(NCCCNC(=O)OCc1ccc2cccc(O)c2n1)OCc1ccc2cccc(O)c2n1 | 17% |
| COc1cc(C(=O)/C=C/c2c(-c3ccc(F)cc3)nc3sccn23)cc(OC)c1OC | 5.08% (active) |
| CCCCCCCCCCCCNC(=S)N/N=C/c1ccccc1O | 36.6% |
| CCCc1cc2cc(-n3nc(C)c4c3CC(C)(C)CC4=O)cc(NC3CCSCC3)c2c(=O)[nH]1 | 9.23% (active) |
| COc1ccc(-c2cc(-c3ccc(OC)c(OC)c3)nc(SCCCCCC(=O)NO)n2)cc1 | 31.3% |
| CCC(C)[C@H](NC(=O)NC(=O)NC(=O)CI)C(=O)OC (some centres undefined) | 42.3% |
| CCN(CC)c1ccc(/C=C/c2ccc3cc(C)ccc3[n+]2CC)cc1 | -14.4% (active) |
| N/C(=N\c1nc2ccccc2[nH]1)NC(=O)Cc1cccc2ccccc12 | 83.5% |
| CC1(C)CC[C@]2(C(N)=O)CC[C@]3(C)C(=CC[C@@H]4[C@@]5(C)C/C(=C/c6ccncc6)C(=O)C(C)(C)[C@@H]5CC[C@]43C)[C@@H]2C1 | -65.4% [100 µM] (active) |
| Cc1ccc(C2=C/C(=C/c3ccc(Br)cc3)C(=O)N2CCc2ccc(S(N)(=O)=O)cc2)cc1 | 106% |
| Cc1ccc(NCCN2CCCCC2)c2c(=O)c3ccccc3sc12 | 20.5% |
| CC1(C)CC(=O)c2c(ccc(C(=O)C[C@@H](N)CO)c2N)O1 | -7.99% (active) |
| CCCCC1COc2cccc3c2N1C=C/C3=C\C(=O)n1ccc2ccccc21 (centres undefined) | 43.9% |
| CC(C)CSc1ncnc2nc[nH]c12 | 99.5% |

| Structure (SMILES) | growth |
| --- | --- |
| CC1(C)CC[C@]2(C(=O)O)CC[C@]3(C)C(=CC[C@@H]4[C@@]5(C)C/C(=C/c6cccnc6)[C@H](O)C(C)(C)[C@@H]5CC[C@]43C)[C@@H]2C1 | -79.4% [100 µM] (active) |
| COc1ccc(C=C2c3ccccc3-c3ccccc32)cc1 | 13.7% |
| C#C[C@]1(O)CC[C@H]2[C@@H]3CC=C4c5nc(Nc6ccc(OC)cc6OC)sc5CC[C@]4(C)[C@H]3CC[C@@]21C | -12.8% (active) |
| CCOC(=O)c1nn(C2CCCCO2)c2ccc(NC(=O)CSc3nc4ccccc4c(=O)[nH]3)cc12 (centres undefined) | 125% |
| O=c1[nH]cnc2c1ccn2C1OC(CO)C(O)C1O (centres undefined) | 65.9% |
| CCOC(=O)C(=Cc1ccccc1[N+](=O)[O-])C(=O)OCC | 11.4% |
| Cc1cc(C)c(S(=O)(=O)/N=c2/n(-c3ccccc3)nc3n2CCN3C2=NCCN2)c(C)c1 | 58% |
| COC(=O)c1cc2c(=O)[nH]cc3c2c(n1)CCC3 | 105% |
| Cn1cc(-c2noc(C(=O)c3cn(C)c4ncccc34)n2)c2ccccc21 | 102% |
| O=c1cc(-c2ccccc2)oc2cc(OCc3cn(Cc4ccc(F)cc4)nn3)cc(O)c12 | 100% [100 µM] |
| Cc1ccc(Cn2c(O)c(N=NC(=O)c3ccc(S(N)(=O)=O)cc3)c3ccccc32)cc1 | 111% |
| CC[C@]12C=CCN3CC[C@@]4(c5ccc(OC)cc5N(C)[C@H]4[C@@](O)(C(=O)OC)[C@@H]1OC(=O)CCC(=O)O[C@H]1CC[C@H]4[C@@H]5CCC6=CC(=O)CC[C@@H]6[C@H]5CC[C@]14C)[C@@H]32 | -21.8% [100 µM] (active) |
| CCC(Br)(CC)C(=O)c1ccc(OCC(=O)O)c(Cl)c1Cl | 110% |
| Oc1c(CNCCNCc2cc(Cl)cc(Cc3ccccc3)c2O)cc(Cl)cc1Cc1ccccc1 | 30.6% |
| CCc1ccc(-c2ccc(COc3ccc(CC4SC(=O)NC4=O)cc3)cc2)cc1 (centres undefined) | 103% |
| Cn1cc(-c2noc(-c3cn(C)c4ncc(F)cc34)n2)c2ccccc21 | 66.1% |
| Clc1ccc2nc(-c3ccc(-c4ccc(/C=N/NC5=NCCN5)cc4)s3)cn2c1 | 38.8% |
| CC(C)CCSc1nc(N)nc2nc[nH]c12 | 114% |

— PubChem BioAssay (NCI)
